15 molecules from the supplement of paper PMC6522484 can be followed below.

Structures are written as SMILES. ± gives the standard deviation of the averaged measurements.

Test [1] relates to DLD1. The test is described as follows: cell viability (CellTiter-Glo) relative to plate median (fraction of plate median); higher = more viable cells. The conditions noted are these: 5 µM; treatment time 24 h; reporter: 7TFP. A digest of the protocol: (§1)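 Values are well luminescence normalised to the plate median, from either a firefly luciferase or a CellTiterGlo readout on parallel plates. The cells, colorectal cancer lines stably transduced with lentiviral 7TFP or TCF4/Wnt firefly luciferase reporters, were treated with library compounds at a final 5 µM for 24 h. The mean of two independent replicates is listed.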
For orientation: In ATP-based viability assays light output follows the ATP content of the culture.

In test [2] the test system is HCT116. The description is as above. Conditions: 5 µM; treatment time 24 h; reporter: TCF4/Wnt. Summed up: as §1
Test [3] has as its system SW480. The description is as above. Conditions: 5 µM; treatment time 24 h; reporter: 7TFP. A digest of the protocol:
as §1

Test [4] relates to DLD1. The test is described as follows: TCF/Wnt firefly luciferase reporter signal relative to plate median (fraction of plate median); higher = higher Wnt reporter signal. The conditions noted are these: 5 µM; treatment time 24 h; reporter: 7TFP. A digest of the protocol:
as §1
For orientation: Reporter assays use an easily measured gene product as a stand-in for the process of interest.

For test [5], the system named is SW480. Described as above. Conditions: 5 µM; treatment time 24 h; reporter: 7TFP. Summed up: as §1

As for `CCCc1nc(C(C)(C)O)c(C(=O)OCc2oc(=O)oc2C)n1Cc1ccc(-c2ccccc2-c2nnn[nH]2)cc1`, the values for the cell viability in test [1], in test [2] and in test [3] were 0.99 ± 0.015, 0.978 ± 0.045 and 1.01 ± 0.047, respectively. Further, the “TCF/Wnt firefly luciferase reporter signal” value was 1.11 ± 0.11 in test [4] and 1.11 ± 0.042 in test [5].
On the same counts, the results for `Nc1ccc(C(=O)NCC(=O)O)cc1` are 0.988 ± 0.059, 0.962 ± 0.069, 0.98 ± 0.057, 0.998 ± 0.088 and 0.984 ± 0.12.
For `O=C1C=C2CC3(O)COc4cc(O)ccc4C3=C2C=C1O` (stereo not given), the figures for the cell viability in test [1], in test [2] and in test [3] were 1.02 ± 0.11, 1.06 ± 0.12 and 0.98 ± 0.016, respectively. In addition, the “TCF/Wnt firefly luciferase reporter signal” value is 1.015 ± 0.0071 in test [4] and 1.02 in test [5].
On the same counts, the results for `Cc1nnc(SCC2=C(C(=O)O)N3C(=O)[C@@H](NC(=O)Cn4cnnn4)[C@H]3SC2)s1` are 0.941 ± 0.035, 0.941 ± 0.011, 0.962 ± 0.044, 0.942 ± 0.15 and 0.834 ± 0.16.
On to `O=C(O)C1=C(CSc2nnnn2CS(=O)(=O)O)CS[C@@H]2[C@H](NC(=O)[C@H](O)c3ccccc3)C(=O)N12`, for which the cell viability turned out to be 0.951 ± 0.025 in test [1], 1.05 ± 0.071 in test [2] and 0.973 ± 0.052 in test [3]. In addition, the figures for the “TCF/Wnt firefly luciferase reporter signal” value in test [4] and in test [5] were 0.915 ± 0.023 and 0.968 ± 0.04, respectively.
On the same counts, the results for `Clc1ccc2c(c1)CCc1cccnc1C2=C1CCNCC1` are 0.992 ± 0.011, 1.07 ± 0.021, 0.97 ± 0.021, 1 ± 0.015 and 1.12 ± 0.014.
The corresponding values for `COc1ccc(Cl)cc1C(=O)NCCc1ccc(S(=O)(=O)NC(=O)NC2CCCCC2)cc1` are 1.005 ± 0.0071, 0.962 ± 0.082, 0.976 ± 0.049, 1.12 ± 0.13 and 1.14 ± 0.05.
Turning to `CC(=O)OCC(=O)[C@@]1(O)[C@@H](C)C[C@H]2[C@@H]3CCC4=CC(=O)C=C[C@]4(C)[C@@]3(F)[C@@H](O)C[C@@]21C`, the cell viability in test [1] turned out to be 1.04 ± 0.014; in test [2] it was 1.17 ± 0.11; in test [3], 1 ± 0.026. In addition, the “TCF/Wnt firefly luciferase reporter signal” value is 0.989 ± 0.011 in test [4] and 0.876 ± 0.14 in test [5].
Regarding `CC[C@@H](C)c1cc(=O)c2c(CO)cc3c(c2o1)C(=O)c1c(O)cccc1C3=O` [Espicufolin], the values for the cell viability in test [1], in test [2] and in test [3] were 1.09 ± 0.092, 1.13 ± 0.057 and 1.055 ± 0.0071, respectively. The “TCF/Wnt firefly luciferase reporter signal” value came to 1.29 ± 0.15 in test [4] and 1.06 ± 0.057 in test [5].
On the same counts, the results for `O=C(/C=C/c1ccc(O)c(O)c1)O[C@H](Cc1ccc(O)c(O)c1)C(=O)O` are 1.04 ± 0.014, 0.947 ± 0.09, 0.998 ± 0.031, 0.854 ± 0.015 and 0.934 ± 0.054.
The corresponding values for `Cc1cc(C2CCCCC2)n(O)c(=O)c1` are 1.02 ± 0.014, 0.454 ± 0.12, 1.24 ± 0.18, 0.795 ± 0.077 and 1 ± 0.13.
The corresponding values for `C=C1CC[C@@H]2[C@](C)(CO)[C@H](O)CC[C@@]2(C)[C@@H]1C/C=C1/C(=O)OC[C@H]1O` are 1.03 ± 0.021, 0.963 ± 0.052, 1.02 ± 0.014, 1.06 ± 0.042 and 0.987 ± 0.033.
`C/C=C/C1=CC(=O)[C@@H](O)[C@@H]1O` [Terrein]: the cell viability in test [1] was determined as 0.964 ± 0.066; in test [2], 1.03 ± 0.014; in test [3] it was 0.986 ± 0.011. For the same molecule, the “TCF/Wnt firefly luciferase reporter signal” value in test [4] amounted to 1.25 ± 0.085; in test [5], 1.1 ± 0.11.
On the same counts, the results for `CN1CCC(=C2c3ccccc3Sc3ccccc32)CC1` are 1.004 ± 0.0092, 0.913 ± 0.032, 1.03 ± 0.059, 0.874 ± 0.026 and 0.944 ± 0.071.
Regarding `C=C(C)[C@@H]1CC=C(C(=O)O)CC1`, the cell viability in test [1] came to 1.055 ± 0.0071; in test [2], 1.04 ± 0.11; in test [3] it was 0.995 ± 0.035. Also, the figures for the “TCF/Wnt firefly luciferase reporter signal” value in test [4] and in test [5] were 1.11 ± 0.17 and 1.055 ± 0.0071, respectively.
